Test results taken from PubChem BioAssay (NCATS).
Results filed as inconclusive are left out. Calls of active or inactive are those of the source. Calls come from the whole dose curve; as a rule, active = well fitted inhibition curve with a large enough effect; inconclusive = small, poorly fitted or top-dose-only effect; inactive = flat fitted curve, though single readings scatter. Square brackets hold non-standard residues; d marks the D form. Peptide text beside a SMILES is read from it. ξ: configuration not given here. ξL = CC(C)CC(N)C(=O)O

assay: qHTS for Inflammasome Signaling Inhibitors: IL-1-beta AlphaLISA screen against the NCATS CANVASS Library (AID 1347379); conditions: THP-1 LPS/ATP, IL-1B AlphaLISA secretion, 16 h; series mostly up to 57.5 µM; activity change, negative = inhibition: at the top concentration; outcome: at the top concentration;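 note: human THP-1 cells primed with LPS then triggered with ATP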;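 for Potency: secreted IL-1B measured as AlphaLISA emission at 615 nm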;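 for activity change, negative = inhibition: secreted IL-1B measured as AlphaLISA emission at 615 nm; lower signal means less IL-1B release which is the wanted effect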
Procedure, shortened: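 THP-1, 1 hr compound pre-incubation, then LPS 250 ng/mL + ATP 1.25 mM (final); 16 hr total with compound; IL-1B AlphaLISA, ex 680/em 615 nm; 11-point qHTS, up to 57.5 uM final.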
% is set by controls: 0 for no effect and ±100 for the full control effect; potency is the fitted concentration of half-maximal effect.

Row | Compound | outcome | Potency | activity change, negative = inhibition
1 | O[C@H]1C=C2[C@H]3CN(Cc4cc5c(cc43)OCO5)[C@H]2C[C@@H]1O | inactive | – | –
2 | C/C=C/c1cc2c(c(=O)o1)C(=O)[C@@H](O)[C@H](C)O2 | – | 21.7 µM (active) | –
3 | CC[C@@H](C)[C@H]1NC(=O)C(CC(C)C)NC(=O)[C@@H](CC(C)C)NC(=O)[C@H](Cc2c[nH]c3ccccc23)NC(=O)CNC(=O)[C@@H](CC(N)=O)NC1=O (stereo partly drawn) (cyclo(GW[dL][ξL][dI][dN])) | inactive | – | –
4 | CN1CCc2cc3c(c4c2C1(C)C(=O)c1cc(O)ccc1-4)OCO3 (stereo unspecified) | – | – | -9.23% (inactive)
5 | CC(C)[C@@H]1CC(=O)c2coc3c2[C@H]1C[C@@H](C)C3=O | – | – | -7% (inactive)
6 | CC1=C(C)C(=O)OC(C(C)C2(O)CCC3C4C5OC5C5(O)CC=CC(=O)C5(C)C4CCC32C)C1 (stereo unspecified) | inactive | – | –
7 | COc1cc(C2C3=C(Cc4cc5c(cc42)OCO5)C(=O)OC3)cc(OC)c1OC (stereo unspecified) | inactive | – | –
8 | CO[C@@H]1[C@H](O)[C@@H](C)O[C@@H](OC[C@@H]2C(C)OC(=O)/C=C/[C@H](C)C(O[C@@H]3O[C@H](C)CC4(OC(=O)O[C@@H]4C)C3O)[C@@H](C)CC(C)C(=O)/C=C/[C@H]3OC23)[C@@H]1OC (stereo partly specified) | – | – | -19.1% (inactive)
9 | C=C[C@@](C)(O)CC[C@@H]1[C@@]2(C)CCCC(C)(C)[C@@H]2CC[C@@]1(C)O | – | – | -21% (inactive)
10 | C/C(=C\[C@H](C)C(=O)C[C@H](O)CC1CC(=O)NC(=O)C1)[C@@H]1OC(=O)CCCC/C=C/[C@@H](O)C[C@@H]1C | – | 34.3 µM (active) | –
11 | CC1=C[C@H]2[C@H]3C(=O)C(c4ccc(O)cc4)=C[C@@]3(c3ccc(O)cc3)[C@@H]1C(=O)[C@]2(C)O | inactive | – | –
